Only some compounds are listed: those with a hit (about 2.8% of all), similar ones and a draw of the others.
PAFAH2 inh: PAFAH2 enzyme inhibitors, primary screen, biochemical, fluorescence polarization, human; Platelet-activating factor acetylhydrolase 2, cytoplasmic (Homo sapiens), Q99487; inhibition, % at 3.39 µM; recombinant PAFAH2, FP-rhodamine activity probe; actives 0.99% (n = 340,000);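 active = inhibition above the mean over all tested compounds plus 3 SD, cut at about 30% in these data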;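 note: inhibitors block probe labeling of enzyme so polarization drops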
PAFAH1B3 FP inh: PAFAH1B3 enzyme inhibitors, primary screen, biochemical, fluorescence polarization, human. Platelet-activating factor acetylhydrolase IB subunit alpha1 (Homo sapiens), Q15102. recombinant PAFAH1B3, FP-rhodamine probe. inhibition, % at 3.39 µM. actives 0.28% (n = 340,000);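 active = inhibition above the screen-wide average of all tested compounds plus 3 SD, cut at about 25% in these data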
Target sequence (Q15102 whole entry, looked up): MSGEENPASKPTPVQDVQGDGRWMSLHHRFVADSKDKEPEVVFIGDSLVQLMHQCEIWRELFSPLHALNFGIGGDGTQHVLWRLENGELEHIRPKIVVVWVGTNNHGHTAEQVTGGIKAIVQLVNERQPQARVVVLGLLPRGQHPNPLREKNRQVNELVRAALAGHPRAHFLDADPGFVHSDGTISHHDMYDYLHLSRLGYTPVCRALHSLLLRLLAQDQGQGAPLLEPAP
PME-1 inh: PME-1 inhibitors via competitive probe labeling, primary screen, biochemical, fluorescence polarization, FP-Rh probe, HTS; recombinant PME-1; Protein phosphatase methylesterase 1 (Homo sapiens), Q9Y570; actives 0.53% (n = 320,000); inhibition, % at 5.9 µM;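 active = inhibition above the campaign mean of all compounds plus 3 SD, cut at about 26% in these data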;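 note: competitive labeling of PME-1 active site by serine hydrolase directed probe; inhibitors block probe labeling so polarization falls and inhibition rises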
PAFAH1B2 FP inh: PAFAH1B2 enzyme inhibitors, primary screen, biochemical, fluorescence polarization, human; Platelet-activating factor acetylhydrolase IB subunit alpha2 (Homo sapiens), P68402; recombinant PAFAH1B2, FP-rhodamine activity probe; inhibition, % at 3.39 µM; actives 1.2% (n = 340,000); AID 492953, 2010;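 active = inhibition above the mean of all tested compounds plus 3 SD, cut at about 24% in these data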
Target sequence (P68402 whole entry, looked up): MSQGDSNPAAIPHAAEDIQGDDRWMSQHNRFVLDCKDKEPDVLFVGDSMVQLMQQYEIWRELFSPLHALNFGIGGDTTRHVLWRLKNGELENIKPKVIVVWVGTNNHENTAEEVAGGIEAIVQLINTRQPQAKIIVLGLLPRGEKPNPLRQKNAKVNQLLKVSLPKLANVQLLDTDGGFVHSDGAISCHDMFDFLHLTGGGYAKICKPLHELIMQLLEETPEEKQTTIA
Fam108B counter: mouse Fam108B serine hydrolase inhibitors, primary screen, counter-screen for RBBP9 inhibitor project, biochemical, fluorescence polarization; inhibition, % at 9.51 µM; recombinant Fam108B, FP-Rh probe fluorescence polarization; actives 0.33% (n = 300,000);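 active = inhibition above the screen mean inhibition plus 3 SD, computed separately per campaign, cut at about 18% in these data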;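 note: inhibitors lower polarization as less probe binds the enzyme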
pPAFAH inh: pPAFAH enzyme inhibitors, primary screen, biochemical, fluorescence polarization, human. Platelet-activating factor acetylhydrolase (Homo sapiens), Q13093. recombinant pPAFAH, FP-rhodamine probe fluorescence polarization. inhibition, % at 3.39 µM. actives 1.5% (n = 330,000). AID 463082, 2010;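 active = inhibition above the mean inhibition across the screen plus 3 SD, cut at about 25% in these data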;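 note: inhibitors block binding of the rhodamine activity-based probe so polarization drops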
A number is an active result; i = inactive; nt = no result shown.

SMILES | PAFAH2 inh | PAFAH1B3 FP inh | PME-1 inh | PAFAH1B2 FP inh | Fam108B counter | pPAFAH inh
CCn1c(SCC(=O)NC2CC2)nnc1-c1cccc(OC)c1 | i | i | i | i | i | i
CCCOc1ccc(C(=O)Nc2ccc(S(=O)(=O)Nc3onc(C)c3C)cc2)cc1 | i | i | i | i | i | 30.3
CCOc1cc(/C=C2\C(=O)N(c3cccc(C(=O)O)c3)N=C2C(F)(F)F)ccc1OCC(=O)Nc1ccccc1OC | nt | nt | i | nt | i | 37
Cc1ccc(CNC(=O)CCn2cc(-c3ccc(F)cc3)nc2-c2ccncc2)cc1 | i | i | i | 29 | i | i
CN1C[C@@H]2[C@@H]3C(=O)N(C)C(=O)[C@@H]3[C@](C)(C1=O)N2C(=O)c1ccccc1 | i | i | nt | i | nt | nt
O=C(Nc1cc(N2CCOCC2)ncn1)NC1(C(F)(F)F)Oc2ccccc2O1 | i | i | i | i | i | i
COc1ccc(NS(=O)(=O)c2ccc(C)c(NC(=O)CNC(=O)c3ccco3)c2)cc1 | i | i | nt | i | nt | nt
Cc1oc2c(cc(NS(=O)(=O)c3ccc(C(C)C)cc3)c3ccccc32)c1C(=O)O | i | i | i | i | i | 31.7
COc1ccc(NS(=O)(=O)c2ccc(NC(=O)C(CCSC)NC(N)=O)cc2)cc1 (centres undefined) | i | i | i | i | i | 31
Cc1cc(/C=N/n2c(COc3ccccc3)nc3ccccc3c2=O)c(O)c([N+](=O)[O-])c1 | i | i | i | i | i | 31
Nc1nnc(CSCc2ccc(Cl)cc2)s1 | i | i | i | 27.9 | i | i
CCOC(=O)c1ccc(N2N=C(C)/C(=C/C=C/c3ccco3)C2=O)cc1 | i | i | i | i | i | i
O=C(CCCc1ccccc1)Nc1cccc(C(=O)O)c1 | i | i | i | 25.1 | i | i
NC(=O)c1sc2nc(-c3ccccc3)c3c(c2c1N)CCCC3 | i | i | 33 | i | i | i
O=C(Nc1cccc(N2C(=O)C=CC2=O)c1)c1cccs1 | i | i | i | i | i | i
N/C(=N\OC(=O)CCC1CCCCC1)c1ccc([N+](=O)[O-])cc1 | i | i | i | 24.7 | i | i
O=C(Nc1ccccc1)Nc1cccc(Cl)c1Cl | i | i | i | i | i | i
O=C(COC(=O)c1ccccc1Br)Nc1cc(S(=O)(=O)N2CCOCC2)ccc1N1CCCC1 | i | i | 54.3 | i | i | i
O=C(OC[C@H]1O[C@@H](OC(=O)c2cc(O)c(O)c(OC(=O)c3cc(O)c(O)c(O)c3)c2)[C@H](OC(=O)c2cc(O)c(O)c(OC(=O)c3cc(O)c(O)c(O)c3)c2)[C@@H](OC(=O)c2cc(O)c(O)c(OC(=O)c3cc(O)c(O)c(O)c3)c2)[C@@H]1OC(=O)c1cc(O)c(O)c(OC(=O)c2cc(O)c(O)c(O)c2)c1)c1cc(O)c(O)c(OC(=O)c2cc(O)c(O)c(O)c2)c1 | nt | nt | 26 | nt | 65 | 70
O=C(NNC(=O)C1CCN(S(=O)(=O)c2ccc(Cl)cc2)CC1)c1ccccc1 | i | i | i | 34 | i | i
COc1ccccc1C(=O)O[C@H]1[C@H](Cc2ccccc2)NS(=O)(=O)[C@H]2C[C@@H]3C=C[C@]12O3 | i | i | i | i | nt | i
CCCNC(=O)c1ccc(SC)cc1OC | i | i | i | i | i | i
CN1CCN(CCNC(=O)c2ccc3nc(-c4ccc(F)cc4)c(-c4ccc(F)cc4)nc3c2)CC1 | i | i | i | 28 | i | i
O=C(CCCOc1ccccc1)N1CCN(S(=O)(=O)c2ccc(Cl)cc2)CC1 | i | i | i | 29 | i | i
Cc1cccc(OCC(=O)OCC(=O)N2CCN(C(=O)c3ccco3)CC2)c1C | i | i | i | i | i | 26.9
SMILES | PAFAH2 inh | PAFAH1B3 FP inh | PME-1 inh | PAFAH1B2 FP inh | Fam108B counter | pPAFAH inh
CCCc1ccc(OCc2ccc(C(=O)N3CCSCC3)o2)cc1 | i | i | i | i | i | 24.6
CCOc1ccc(N(CC)C(=O)COc2cc(=O)n(C)c3ccccc23)cc1 | i | i | i | i | i | 28
O=C1C=CC(=O)N1c1cccc(-c2ccccc2)c1 | i | i | i | i | i | 26.9
COc1cccc(C(=O)NC(=S)N2CCN(c3ccc(C(F)(F)F)cc3[N+](=O)[O-])CC2)c1 | i | i | i | i | i | 26
O=C(COC(=O)c1ccc(Br)o1)Nc1ncc(Cl)cc1Cl | i | i | i | i | i | i
COc1ccccc1N1CCN(C(=O)c2ccc3nc(-c4ccco4)c(-c4ccco4)nc3c2)CC1 | i | i | i | i | i | i
CCOc1ccc(-n2ccc(=O)c(C(=O)Nc3ccc(S(=O)(=O)Nc4nccs4)cc3)n2)cc1 | i | i | i | i | i | i
CCOC(=O)N1CCN(C(=O)c2ccccc2NC(=O)COc2ccccc2)CC1 | i | i | i | 49.2 | i | i
CCOc1ccccc1OCCCC(=O)N1CCN(S(=O)(=O)c2ccc(C)cc2C)CC1 | i | i | i | i | nt | i
CC(C)=CCC/C(C)=C/CNC(=O)CC1C[C@H](C(=O)N2CCOCC2)[C@@]2(C)c3[nH]c4ccccc4c3CCN2C1=O (some centres undefined) | i | i | nt | i | nt | i
CCOc1ncccc1C(=O)OCC(=O)Nc1ncc(C(F)(F)F)cc1Cl | i | i | i | i | i | 27
Brc1ccc(-c2ccc(C3Nc4cccc5cccc(c45)N3)o2)cc1 | nt | nt | 41 | nt | nt | i
Cc1cc(C)c2[nH]c(O)c(N=NC(=O)c3cc4c(s3)CCCC4)c2c1 | nt | nt | 26 | nt | i | i
CCN(CC)c1ccc(N)cc1 | i | i | i | i | nt | i
COc1ccc(N2CCN(Cc3nc4ccsc4c(=O)[nH]3)CC2)cc1 | i | i | i | i | i | i
CC1COCC(C)N1C1=C(Cl)C(=O)c2ccccc2C1=O (centres undefined) | 43 | 44 | nt | 35 | nt | nt
Cc1ccc(NC2=C(NCCO)C(=O)c3ccccc3C2=O)cc1 | i | i | i | i | i | i
Cc1cccc(-n2c(SCc3cc(=O)n4ccsc4n3)nc3ccccc32)c1 | i | i | i | i | i | 26
O=C(NCCCN1CCCC(O)C1)c1cc(COc2ccc(F)cc2F)on1 (centres undefined) | i | i | i | i | i | i
COc1ccc(CNC(=O)Cc2ccc(NC(=O)C3=C(C)OCCS3)cc2)cc1 | i | i | i | i | i | i
Cc1cnc(C(=O)OCC(=O)Nc2ccc(C)c(S(=O)(=O)N3CCCCC3)c2)cn1 | i | i | i | i | i | i
O=C(NCCCNc1ccc(C(F)(F)F)cc1[N+](=O)[O-])c1ccc(Cl)cc1 | i | i | i | 29.4 | i | i
CCCNC(=O)c1cccc(S(=O)(=O)N2CC3(C)CC2CC(C)(C)C3)c1 (centres undefined) | i | i | i | 25.8 | i | i
Cc1onc(-c2ccccc2)c1C(=O)Nc1sc2c(c1C#N)CCC2 | i | i | i | i | i | 27.4
Brc1ccc(C2Nc3cccc4cccc(c34)N2)cc1 | i | i | nt | i | nt | nt
